The list is not random: actives were taken first. Their share in the collection is about 9%.
ALDH1A1 inh = ALDH1A1 (human) enzyme inhibition | P00352 | Purified ALDH1A1, NADH fluorescence, propionaldehyde substrate | Potency, µM (top dose mostly 75.3 µM), hits mostly inhibitors | 220,000 tested, 7.3% active; active = well fitted inhibition curve with a large enough effect, not every such curve was filed as active; inconclusive = small, poorly fitted or top-dose-only effect, or another doubt; inactive = no such curve, though single readings can be large or run the other way
Target sequence (P00352 whole entry, looked up): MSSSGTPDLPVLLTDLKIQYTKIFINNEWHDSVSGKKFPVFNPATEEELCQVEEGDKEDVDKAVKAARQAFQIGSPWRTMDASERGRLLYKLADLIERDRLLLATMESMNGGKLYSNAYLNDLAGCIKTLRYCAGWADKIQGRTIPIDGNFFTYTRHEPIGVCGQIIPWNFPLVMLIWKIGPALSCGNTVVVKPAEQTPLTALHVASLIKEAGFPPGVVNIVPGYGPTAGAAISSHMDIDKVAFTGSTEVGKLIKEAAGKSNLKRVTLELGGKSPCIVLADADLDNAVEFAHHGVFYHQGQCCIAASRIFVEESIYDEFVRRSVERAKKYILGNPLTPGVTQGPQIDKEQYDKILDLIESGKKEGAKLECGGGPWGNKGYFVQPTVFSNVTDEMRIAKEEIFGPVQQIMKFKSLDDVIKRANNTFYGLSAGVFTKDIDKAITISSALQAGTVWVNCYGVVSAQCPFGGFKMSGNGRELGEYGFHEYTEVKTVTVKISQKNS
HttQ103 aggreg = mutant huntingtin aggregation inhibition; PC12 HttQ103-GFP aggregates, Acumen cytometry, 40 h; Potency, µM (top dose mostly 46.1 µM), hits mostly inhibitors; 220,000 tested, 1.1% active; note: nearly all actives have a fitted effect of over 60% in size
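Inducible Q103 Huntingtin exon 1–GFP PC12 line, 1500 cells/well in phenol red free DMEM with 5% equine and 5% calf serum. Tebufenozide 100 nM induced expression; compounds titrated; aggregates quantified by cytometry.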
Lamin A splicing = changes lamin A minigene splicing in HeLa cells | Potency, µM (series often up to 46.1 µM), usual class: inhibitors | 200,000 tested, 0.01% active | HeLa LMNA splicing GFP/RFP minigene ratio, 48 h; active = well fitted inhibition curve with a large enough effect in the signal ratio, with a control signal flat, not every such curve was filed as active; inconclusive = small, poorly fitted or top-dose-only effect, or effect the other way, or a change in a side signal; the % refers to the signal ratio
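Read-out is the ratio of GFP to DsRed2 object intensity, acquired by 488 nm laser-scanning cytometry on HeLa lamin A-EGFP minigene reporter cells. Compound incubation 48 hrs at 37 °C in Opti-MEM with 2% FBS; DMSO 0.5% final.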
KinaseGlo FLuc = Kinase-Glo luciferase inhibition (counter-screen); Kinase-Glo luciferase, ATP luminescence, 8 min; Potency, µM (titrated, usually from 38.3 µM), actives largely listed as inhibitors; 200,000 tested, 0.28% active; AID 1379; note: nearly all actives have a fitted effect of over 60% in size
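Kinase-Glo luciferase light output from ATP and luciferin was measured with 10 uM ATP, within the enzyme's linear range. Buffer: 50 mM imidazole pH 7.2, 50 mM KCl, 7 mM MgCl2, 0.01% Tween 20, 0.05% BSA; luminescence read after 8 min at ambient temperature.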
HPGD block = inhibitors of human 15-hydroxyprostaglandin dehydrogenase (HPGD); purified HPGD, NADH fluorescence kinetic, PGE2 substrate; Potency, µM, usual class: inhibitors; 150,000 tested, 4.3% active; AID 894; active = well fitted inhibition curve with a large enough effect, not every such curve was filed as active; inconclusive = small, poorly fitted or top-dose-only effect, or another doubt; inactive = no such curve, though single readings can be large or run the other way
Target sequence (P15428 whole entry, looked up): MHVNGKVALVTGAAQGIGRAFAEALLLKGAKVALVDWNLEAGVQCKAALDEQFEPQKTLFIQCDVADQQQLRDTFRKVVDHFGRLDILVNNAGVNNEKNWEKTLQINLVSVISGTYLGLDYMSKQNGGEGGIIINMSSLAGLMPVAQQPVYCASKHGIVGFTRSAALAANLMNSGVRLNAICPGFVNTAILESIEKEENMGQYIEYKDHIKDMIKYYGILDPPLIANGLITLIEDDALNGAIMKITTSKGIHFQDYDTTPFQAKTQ
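20 nM HPGD preincubated 15 min at room temperature with compound in 50 mM Tris-HCl pH 8, 0.01% Tween 20. Started with 1 mM NAD+ and 30 uM prostaglandin E2; NADH fluorescence (360/450 nm) read 5 times over 30-s intervals, last minus first.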
HTT ATP protect = Huntington cell model cytoprotection by ATP luminescence | PC12 HTT-Q103 induced, cytoprotection, ATP luminescence, 40 h | Potency, µM (top dose mostly 56.4 µM), most hits filed as activators | 230,000 tested, 0.14% active | AID 1471; note: nearly all actives have a fitted effect of over 45% in size
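Rat PC12, Q103 Htt exon1-GFP fusion, ecdysone promoter; tebufenozide inducer 100 nM final; compound titration; qHTS, 1500 cells/well; ATPlite luminescent read.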
Large screens that a line does not name were inactive. Unless noted, calls come from the whole dose curve; as a rule, active = well fitted curve in the direction sought with a large enough effect; inconclusive = small, poorly fitted or top-dose-only effect, or another doubt; inactive = no such curve, though single readings can be large; an effect the other way counts as inactive or inconclusive.

COc1ccccc1NS(=O)(=O)c1cccc(NC(=O)c2ccc3ccccc3n2)c1	Lamin A splicing inconclusive
C/C(=N\NC(=S)NCc1ccccc1)c1ccccc1	Lamin A splicing inconclusive
COC(=O)c1cc2oc3ccccc3c2n1CC(=O)N1CCCc2ccccc21	none
C=CCOc1c(Br)cc(CNn2nnnc2N)cc1OC	none
NC(=O)CSc1nc2ccccc2n1Cc1ccccc1F	ALDH1A1 inh inconclusive
CN1C(=O)NC(NS(=O)(=O)c2ccc(N)cc2)(C(F)(F)F)C1=O (stereo not given)	ALDH1A1 inh inconclusive (no result: HPGD block)
Cc1ccc(S(=O)(=O)N2C(=O)C(c3ccccc3)SC2=Nc2ccccc2)cc1 (stereo not given)	ALDH1A1 inh 8.9µM, HPGD block 10µM
Clc1ccc(OCc2nn3c(-c4ccncc4)nnc3s2)cc1	none
COc1cccc(CC2(CO)CCCN(Cc3ccccc3-c3ccco3)C2)c1 (stereo not given)	ALDH1A1 inh inconclusive (no result: HPGD block)
COc1ccc(CCNC(=O)Cc2cccs2)cc1	HPGD block 35µM (no result: HTT ATP protect)
O=S(=O)(NCc1ccccn1)c1ccc(Cl)c(C(F)(F)F)c1	ALDH1A1 inh inconclusive, Lamin A splicing inconclusive (no result: HPGD block)
Cc1cc(C)cc(N(CC(=O)NCc2ccc3c(c2)OCO3)C(=O)CCC(=O)Nc2ccccn2)c1	Lamin A splicing inconclusive
Cc1occc1-c1nnc(SCC(=O)c2ccc(F)cc2)o1	ALDH1A1 inh 32µM, HPGD block inconclusive
CCSc1nnc(N)s1	none
COc1ccc(C(=O)N2CCc3cc(OC)c(OC)cc3C2COc2ccccc2OC)cc1 (stereo not given)	none (no result: ALDH1A1 inh, HttQ103 aggreg, KinaseGlo FLuc, HPGD block, HTT ATP protect)
O=C(CO/N=C/c1ccccc1OC(F)F)NC1CCCCC1	HPGD block 25µM
CCCCCCCCCCS(=O)(=O)N/N=C/c1ccc(O)cc1	ALDH1A1 inh 13µM, Lamin A splicing inconclusive
O=C(Cc1cccs1)NCc1ccccc1	HPGD block 20µM
CC(C)N=C(N)/N=C(\N)Nc1ccc(Cl)cc1	Lamin A splicing inconclusive
Cc1cccc2nc(-c3ccccc3)nc(N3CCC(O)(c4ccc(Cl)cc4)CC3)c12	ALDH1A1 inh inconclusive, Lamin A splicing inconclusive, HPGD block inconclusive
N#Cc1cccc(NC(=O)N2CC3(CCN(C(=O)c4ccco4)CC3)C2)c1	ALDH1A1 inh 9.5µM (no result: HttQ103 aggreg, Lamin A splicing)
CCOC(=O)c1oc2ccccc2c1NC(=O)c1ccc(S(=O)(=O)N(C)C)cc1	none (no result: HttQ103 aggreg)
O=C(O)[C@@H](O)[C@@H](O)[C@@H](O)[C@@H](O)c1nc2ccccc2s1	HPGD block 3.5µM (no result: HttQ103 aggreg, Lamin A splicing)
Cc1ccc(-c2nn3nnnc3c3ccccc23)cc1C	ALDH1A1 inh 7.08µM
CCc1ccc(NC(=S)Nn2cnnc2)cc1	ALDH1A1 inh 1.4µM (no result: HPGD block)
CNC(=S)Nc1ccc(OC)c(OC)c1	none
CN(C)CCCN(C(=O)c1ccc2c(c1)CCCC2)c1nc2c(F)cccc2s1	HPGD block inconclusive
O=C(c1cccc(NS(=O)(=O)c2cccc([N+](=O)[O-])c2)c1)N1CCOCC1	none (no result: HPGD block, HTT ATP protect)
CSCC(=O)NS(=O)(=O)c1ccc(C)cc1	Lamin A splicing inconclusive (no result: HTT ATP protect)
COc1ccc(NC(=O)c2ccc(C)cc2Cl)c([N+](=O)[O-])c1	none
COc1cc(/C=N/NC(=S)NC2CC3CCC2C3)ccc1O (stereo not given)	ALDH1A1 inh 18µM, Lamin A splicing inconclusive (no result: KinaseGlo FLuc, HPGD block)
O=C(NNS(=O)(=O)c1ccccc1)c1cnn(-c2ccccc2)c1-n1cccc1	none
Cc1ccc(NC(=O)Cn2c(=O)cnc3ccccc32)cc1S(=O)(=O)N(C)C	ALDH1A1 inh 14µM, Lamin A splicing inconclusive
CCn1c(SCC(=O)NC2CCCCC2)nnc1-c1cc2cccc(OC)c2o1	ALDH1A1 inh inconclusive, HPGD block 20µM
N=c1ccn(Cc2ccc(Cl)c(Cl)c2)cc1	HttQ103 aggreg 2µM, Lamin A splicing inconclusive
Cc1ccc(NC(=O)C2CCN(C(=O)NC3CCCCC3)CC2)c(C)c1	none
CC1(C)CC(N(Cc2ccc(F)cc2)C(=O)c2ccc(F)cc2)CCO1 (stereo not given)	none (no result: ALDH1A1 inh, Lamin A splicing, KinaseGlo FLuc, HPGD block)
N/C(=N\OC(=O)COc1ccc(Cl)cc1Br)c1ccncc1	ALDH1A1 inh inconclusive (no result: Lamin A splicing, HPGD block)
CC1=C/C(=C/N(C)c2ccccc2)C(=O)S1	ALDH1A1 inh 20µM, HPGD block 32µM
Cc1ccccc1-c1nc(CNC(=O)NC2CCCCC2)c(C)o1	none (no result: ALDH1A1 inh, HttQ103 aggreg, KinaseGlo FLuc, HPGD block, HTT ATP protect)
CN(CCOC(=O)/C=C/c1ccco1)Cc1ccccc1	ALDH1A1 inh 22.4µM (no result: HPGD block)
COc1cccc(C(=O)CSc2nnnn2C2CCCCC2)c1	ALDH1A1 inh 2.82µM
O=C(CCC(=O)NNC(=O)COc1ccccc1)NCc1ccccc1	none
O=C(Nc1ccc2nc3n(c(=O)c2c1)CCCC3)c1cc([N+](=O)[O-])ccc1F	ALDH1A1 inh inconclusive, HttQ103 aggreg 14µM, Lamin A splicing inconclusive
CCN(CCNC(=O)C1CCN(Cc2nc(-c3ccc(Cl)cc3)oc2C)CC1)c1ccccc1	HttQ103 aggreg inconclusive, Lamin A splicing inconclusive
O=C(NCc1cccs1)c1cc(-c2ccccc2)nc2ccccc12	Lamin A splicing inconclusive
CC(C)n1nc(C(=O)Nc2nnc(C3CC3)s2)c2ccccc2c1=O	none (no result: Lamin A splicing, HPGD block)
Cn1c(-c2sccc2OCc2ccc(Cl)cc2Cl)n[nH]c1=S	ALDH1A1 inh 31.6µM (no result: HPGD block)
CCOc1cc(C)c(C(C)C)cc1S(=O)(=O)N1CCOCC1	ALDH1A1 inh 3.5µM
NNC(=O)c1cccc(COc2ccc(Br)cc2)c1	ALDH1A1 inh 0.631µM, HttQ103 aggreg inconclusive
c1ccc(C2=NNC(=NCc3ccc4c(c3)OCO4)SC2)cc1	ALDH1A1 inh 25µM (no result: KinaseGlo FLuc, HPGD block)
CCOC(=O)C1CCN(c2c(NCCCN3CCN(Cc4ccccc4)CC3)c(=O)c2=O)CC1	HPGD block 14µM
COc1ccc(-c2nc3c(c4c2C[C@H](c2ccccc2)OC4)CN(C(=O)C2CCCCC2)CC3)c(C)c1	ALDH1A1 inh inconclusive (no result: HttQ103 aggreg)
c1ccc(CCn2cnc3ccccc32)cc1	HttQ103 aggreg inconclusive (no result: Lamin A splicing, HPGD block)
O=C(O)c1cc2c(cc1S(=O)(=O)O)[C@H]1[C@@H]([C@H]3[C@H]2[C@@]2(Cl)C(Cl)=C(Cl)[C@]3(Cl)C2(Cl)Cl)[C@]2(Cl)C(Cl)=C(Cl)[C@@]1(Cl)C2(Cl)Cl	none (no result: ALDH1A1 inh, HttQ103 aggreg, Lamin A splicing, KinaseGlo FLuc, HPGD block)
COc1cccc(NC(=S)/C(=C(\[O-])c2ccc(OC(F)F)cc2)[n+]2ccccc2)c1	ALDH1A1 inh 20µM (no result: HPGD block)

Screens from PubChem.
